The values that follow come from PubChem BioAssay (NCATS).

Inconclusive results are not listed. Values without a mark were called inactive. Calls of active or inactive are those of the source. The call rests on the fitted dose curve; in most records, active means well fitted curve in the direction sought with a large enough effect; inconclusive means small, poorly fitted or top-dose-only effect, or another doubt; inactive means no such curve, though single readings can be large; an effect the other way counts as inactive or inconclusive.
Potency means the concentration at half of the fitted maximal effect.

Test system in one experiment: not listed separately
The experiment in a line: Confirmatory screen GU Rhodamine qHTS for Zika virus inhibitors qHTS (AID 1347157). Further: nearly all actives have a fitted effect of over 70% in size.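 On activity change, negative = inhibition: plate controls were no-inhibitor wells for no effect and no-enzyme wells for full effect.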 As to conditions: purified enzyme assay, Rhodamine110 substrate fluorescence, 15 min; series mostly up to 114 µM; activity change, negative = inhibition: at the top concentration. An excerpt:
Avindra Nath, Ph.D., National Institute of Neurological Disorders and Stroke (NINDS), Bethesda, MD
Radhakrishnan Padmanabhan, Ph.D., Georgetown University (GU), Washington D.C.
Zika Virus causes congenital defects, including microcephaly and is associated with Guillain-Barre syndrome, eningoencephalitis and myelitis in infected adult. […] Using a target-based approach, we hope to establish a screening paradigm to uncover novel, cell-active NS2B-NS3 protease (Zika Virus) specific inhibitors from NCATS' collection of small molecules using qHTS.
Four assay panel was created to identify potential Zika Virus inhibitors. Namely, (1) GU unlinked NS2B-NS3 AMC tagged protease qHTS, (2) GU unlinked NS2B-NS3 Rhodamine tagged protease qHTS, (3) NINDS linked NS2B-NS3 AMC tagged protease qHTS, (4) NINDS linked NS2B-NS3 Rhodamine tagged protease qHTS. Active compounds were re-acquired and re-screened to confirm inhibition. Inhibitors were further screened against various confirmatory and counterscreens in dose response format.
Early Translation Branch (ETB)
National Center for Advancing Translational Sciences (NCATS), Rockville, MD
National Institute of Health (NIH), Bethesda, Maryland
Padmanabhan lab provided the NS2B hydrophilic domain and NS3 protease domain in a noncovalent complex used for the unlinked assay. Control compound aprotinin is obtained from Thermo Scientific (#78432; Waltham, Massachusetts). Rhodamine110 substrate ([N-Cbz]-Nle-Lys-Arg-Arg-Rhod110-Arg-Arg-Lys-Nle-[N-Cbz]) was purchased from either Genscript or Bachem.
1536-well Protease (Rhodamine110 Substrate) Assay:
Briefly, 3 microL of enzyme (25 nM final concentration), in assay buffer (10 mM Tris-HCl pH 8.0 with 0.01% Tween 20) were dispensed into a 1,536-well solid-bottom black plate (Greiner Bio One, Monroe, NC). Twenty-three nL of compounds (final concentration range 7.28 nM to 114 microM) or control Aprotinin (final concentration range 3.47 nM to 114 microM) were transferred via Wako Pin-tool (Wako Automation, Richmond, VA). Samples were incubated (room temperature, protected from light) for 15 minutes followed by a 1 microL Rhodamine110 substrate addition (1.5 microM final concentration). Plates were then immediately read on a ViewLux High-throughput CCD imager (PerkinElmer, Waltham, MA) equipped with FITC fluorescence optics (480(20) nm excitation, 540(25) nm emission), then incubated (room temperature, protected from light) for 15 minutes (~15% conversion). The change in fluorescence intensity over the 15-minute reaction period was normalized against no-inhibitor and no-enzyme controls and the resulting percent inhibition data were fitted to a 4-parameter Hill equation. Aprotinin was used as intraplate control.
As to `CC(C)(Sc1ccc(CCN(CCCCC2CCCCC2)C(=O)NC2CCCCC2)cc1)C(=O)O`, the Potency is 1.97 µM (active).

Consider `Cc1cc2c(C(C)C)c(O)c(O)c(C=O)c2c(O)c1-c1c(C)cc2c(C(C)C)c(O)c(O)c(C=O)c2c1O`, for which the Potency was 2.51 µM (active).

Consider `COc1cc2c(cc1OC)CN(CCc1ccc(NC(=O)c3cccc4c(=O)c5cccc(OC)c5[nH]c34)cc1)CC2`, for which the Potency is 44.1 µM (active).

For `Cc1cc(SCc2sc(-c3ccc(C(F)(F)F)cc3)nc2C)ccc1OCC(=O)O`, the Potency is 2.48 µM (active).

For the compound `OCCn1cc(-c2cnc3nnn(Cc4ccc5ncccc5c4)c3n2)cn1`, the “activity change, negative = inhibition” value is -4.82%.

The subject of a further experiment is Zika virus NS2B-NS3 protease (unlinked complex). The experiment in a line: Primary screen GU Rhodamine qHTS for Zika virus inhibitors: Unlinked NS2B-NS3 protease assay (AID 1347159). Further: nearly all actives have a fitted effect of over 60% in size. On activity change, negative = inhibition: on the % scale 0 is the no-effect control and ±100 the full control effect. The following applies: Recombinant ZIKV NS2B-NS3 protease, Rhodamine110 substrate fluorescence; series mostly up to 107 µM; activity change, negative = inhibition: at the top concentration. In a few lines:
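A qHTS format was used, with compound concentrations ranging up to 114 microM. Each compound was preincubated with 25 nM NS2B-NS3 protease, and the substrate was then added at 1.5 microM. Curves were fitted with a 4-parameter Hill model.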
With `CCOc1ccn(-c2ccc(F)cc2)c(=O)c1C(=O)Nc1ccc(Oc2ccnc(N)c2Cl)c(F)c1`, the “activity change, negative = inhibition” value was -1.37%.

Take `CC(C)(Sc1ccc(CCN(CCCCC2CCCCC2)C(=O)NC2CCCCC2)cc1)C(=O)O`: the Potency is 3.55 µM (active).

For `CC(C)OC(=O)C1=CN(C(=O)c2ccc(F)c(F)c2)CC(C)(C)c2c1[nH]c1ccccc21`, the “activity change, negative = inhibition” value is -6.75%.

`CCc1cc(Nc2nccc(-c3c(-c4ccc(OC)c(C(=O)Nc5c(F)cccc5F)c4)nc4ccccn34)n2)c(OC)cc1N1CCC(N2CCN(S(C)(=O)=O)CC2)CC1`: the “activity change, negative = inhibition” value is 54.5%.

Regarding `CC1(C)CNc2cc(NC(=O)c3cccnc3NCc3ccncc3)ccc21`, the “activity change, negative = inhibition” value is 6.56%.

Take `Cn1cc(-c2ccc3nnc(C(F)(F)c4ccc5ncccc5c4)n3n2)cn1`: the “activity change, negative = inhibition” value is 11.3%.

`COc1c(Cl)cc2c([nH]c3cnccc32)c1NC(=O)c1cccnc1C`: the “activity change, negative = inhibition” value is 0%.

For `COc1cc(Oc2ccnc3cc(OC)c(OC)cc23)ccc1NC(=O)NC(C)c1nccs1` (stereo not drawn), the “activity change, negative = inhibition” value was 0.614%.
